Laboratory results published in PubChem BioAssay (EPA / NIEHS).
Results filed as inconclusive are left out. Active and inactive are the calls of the source. The calls were made as follows, unless noted: active = hit-call score of the fitted dose curve at least 0.9, where 1 is the maximum; inactive = score below 0.9.

Columns and labels:
[1] = target: Retinoic acid receptor RXR-alpha (Homo sapiens) (UniProt P19793); test: ATG_RXRa_TRANS: Attagene TRANS-FACTORIAL HepG2 Assay for human Retinoid X Receptor alpha (RXRa) (AID 2283012; active = hit-call score of the fitted dose curve at least 0.9, where 1 is the maximum)
Chain of Retinoic acid receptor RXR-alpha (Homo sapiens) (P19793 whole entry, looked up, the tested form may be a part): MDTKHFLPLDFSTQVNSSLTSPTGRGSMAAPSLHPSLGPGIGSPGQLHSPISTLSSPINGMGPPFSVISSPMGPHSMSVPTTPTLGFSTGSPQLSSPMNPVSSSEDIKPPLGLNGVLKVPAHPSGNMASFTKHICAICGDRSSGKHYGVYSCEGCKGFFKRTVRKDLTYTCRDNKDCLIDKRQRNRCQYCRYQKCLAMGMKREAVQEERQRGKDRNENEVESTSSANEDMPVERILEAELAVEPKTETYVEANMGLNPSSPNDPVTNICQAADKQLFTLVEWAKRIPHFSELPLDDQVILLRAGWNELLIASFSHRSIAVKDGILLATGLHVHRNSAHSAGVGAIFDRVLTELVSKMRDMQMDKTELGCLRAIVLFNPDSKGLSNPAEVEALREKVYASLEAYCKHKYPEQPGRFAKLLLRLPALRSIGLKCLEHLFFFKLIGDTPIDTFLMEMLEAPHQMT
Summary of the method: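 HepG2 cells transiently transfected with multiplexed GAL4-UAS reporter units and chimeric NR-GAL4 fusions, dosed 24 h. Reporter mRNA measured by RT-PCR, FAM labelling, HpaI digestion and capillary electrophoresis; gain-of-signal fitted relative to DMSO baseline.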

[2] = target: human Retinoid X Receptor beta (RXRb), RXRB (gene 6257) (UniProt P28702); test: ATG_RXRb_TRANS: Attagene TRANS-FACTORIAL HepG2 Assay for human Retinoid X Receptor beta (RXRb) (AID 2283013; active = hit-call score of the fitted dose curve at least 0.9, where 1 is the maximum)
Chain of human Retinoid X Receptor beta (RXRb), RXRB (gene 6257) (P28702 whole entry, looked up, the tested form may be a part): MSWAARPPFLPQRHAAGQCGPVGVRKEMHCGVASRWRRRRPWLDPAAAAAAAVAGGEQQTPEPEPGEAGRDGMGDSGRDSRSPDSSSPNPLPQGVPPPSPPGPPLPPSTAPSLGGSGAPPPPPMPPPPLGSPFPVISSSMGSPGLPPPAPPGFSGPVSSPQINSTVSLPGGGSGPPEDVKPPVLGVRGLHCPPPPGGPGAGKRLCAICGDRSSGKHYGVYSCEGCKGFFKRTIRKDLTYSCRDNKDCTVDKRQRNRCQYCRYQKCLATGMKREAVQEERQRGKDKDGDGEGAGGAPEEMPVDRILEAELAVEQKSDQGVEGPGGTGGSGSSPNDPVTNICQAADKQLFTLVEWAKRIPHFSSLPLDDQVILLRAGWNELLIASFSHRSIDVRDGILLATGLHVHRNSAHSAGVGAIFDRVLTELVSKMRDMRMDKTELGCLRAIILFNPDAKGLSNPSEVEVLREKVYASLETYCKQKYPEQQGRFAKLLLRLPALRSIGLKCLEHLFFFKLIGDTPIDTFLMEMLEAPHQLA
Summary of the method: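 HepG2 cells transiently transfected with multiplexed reporter units driven by GAL4-UAS and exogenous chimeric NR-Gal4 proteins; treated 24 h. Reporter mRNA measured by RT-PCR, 6-FAM labelling and capillary electrophoresis; gain-of-signal fitted versus DMSO baseline.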

[3] = target: human Thyroid Receptor alpha (THRa1), THRA (gene 7067) (UniProt P10827); test: ATG_THRa1_TRANS: Attagene TRANS-FACTORIAL HepG2 Assay for human Thyroid Receptor alpha (THRa1) (AID 2283014; active = hit-call score of the fitted dose curve at least 0.9, where 1 is the maximum)
Chain of human Thyroid Receptor alpha (THRa1), THRA (gene 7067) (P10827 whole entry, looked up, the tested form may be a part): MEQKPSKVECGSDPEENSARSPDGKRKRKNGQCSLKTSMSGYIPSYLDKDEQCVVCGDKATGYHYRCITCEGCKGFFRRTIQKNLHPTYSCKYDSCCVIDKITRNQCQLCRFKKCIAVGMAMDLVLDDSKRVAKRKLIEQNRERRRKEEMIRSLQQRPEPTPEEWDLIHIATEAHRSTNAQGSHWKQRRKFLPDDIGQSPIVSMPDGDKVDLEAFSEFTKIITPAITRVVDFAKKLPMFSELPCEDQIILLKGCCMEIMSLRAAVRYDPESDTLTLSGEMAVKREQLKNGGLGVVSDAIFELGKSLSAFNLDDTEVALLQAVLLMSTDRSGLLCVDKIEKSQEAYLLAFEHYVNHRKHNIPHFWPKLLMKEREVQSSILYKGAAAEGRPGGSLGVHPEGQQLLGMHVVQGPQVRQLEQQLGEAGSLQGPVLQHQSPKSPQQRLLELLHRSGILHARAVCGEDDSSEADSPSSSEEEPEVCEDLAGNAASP
Summary of the method: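 HepG2 cells transiently transfected with multiplexed GAL4-UAS reporter units for exogenous chimeric THRa1-Gal4; reporter mRNA measured 24 h after dosing by RT-PCR, 6-FAM labelling, HpaI digestion and capillary electrophoresis. Gain-of-signal fitted versus DMSO baseline.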

[4] = read-out: E-selectin (Homo sapiens) (UniProt P16581); test: BSK_3C_Eselectin: BioMAP Diversity Plus: 3C Assay for Eselectin Biomarker Activity (AID 2283015); conditions: primary human endothelial cells (HUVEC); actives raise or lower the signal
Summary of the method: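 Primary human umbilical vein endothelial cells (3C system) were dosed with chemical and cell-surface E-selectin measured by ELISA 24 h later. Bidirectional curve fitting used DMSO as negative control and baseline.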

[5] = read-out: Interleukin-1 alpha (IL1a), IL1A (gene 3552); test: BSK_BE3C_IL1a: BioMAP Diversity Plus: BE3C Assay for Interleukin-1 alpha (IL1a) Biomarker Activity (AID 2283016); conditions: primary human bronchial epithelial cells; actives raise or lower the signal
Summary of the method: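 Human primary bronchial epithelial cells (BE3C system) were dosed with compound and IL-1a measured by ELISA 24 h later. Activity was fitted bidirectionally against DMSO baseline; cytotoxicity was tracked in parallel cultures by SRB total-protein staining.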

[6] = read-out: Monocyte Chemoattractant Protein-1 (MCP1), CCL2 (gene 6347); test: BSK_3C_MCP1: BioMAP Diversity Plus: 3C Assay for Monocyte Chemoattractant Protein-1 (MCP1) Biomarker Activity (AID 2283017); conditions: primary human endothelial cells (HUVEC); actives raise or lower the signal
Summary of the method: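 Primary human umbilical vein endothelial cells (3C system) were exposed to test chemical for 24 h, after which MCP-1 was quantified by ELISA. Activity was fitted bidirectionally against DMSO as negative control and baseline.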

[7] = read-out: Monocyte Chemoattractant Protein-1 (MCP1), CCL2 (gene 6347); test: BSK_4H_MCP1: BioMAP Diversity Plus: 4H Assay for Monocyte Chemoattractant Protein-1 (MCP1) Biomarker Activity (AID 2283018); conditions: primary human endothelial cells (HUVEC); actives raise or lower the signal
Summary of the method: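 Human umbilical vein endothelial cells (4H system) dosed with chemical; MCP-1 measured by ELISA 24 h after dosing. Bidirectional curve fitting against DMSO negative control as baseline; parallel SRB total-protein staining tracks overt cytotoxicity.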

[8] = read-out: Human Leukocyte Antigen - DR isotype (HLADR), HLA-DRA (gene 3122); test: BSK_3C_HLADR: BioMAP Diversity Plus: 3C Assay for Human Leukocyte Antigen - DR isotype (HLADR) Biomarker Activity (AID 2283019); conditions: primary human endothelial cells (HUVEC); actives raise or lower the signal
Summary of the method: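 Primary human umbilical vein endothelial cells (3C system) were dosed with compound and cell-surface HLA-DR was quantified by ELISA at 24 h. Activity was fitted bidirectionally against DMSO as negative control and baseline.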

[9] = read-out: Interleukin-8 (IL8), CXCL8 (gene 3576); test: BSK_3C_IL8: BioMAP Diversity Plus: 3C Assay for Interleukin-8 (IL8) Biomarker Activity (AID 2283020); conditions: primary human endothelial cells (HUVEC); actives raise or lower the signal
Summary of the method: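 Primary human umbilical vein endothelial cells (3C system) were exposed to test chemical for 24 h, then IL-8 was quantified by ELISA. Responses were fitted bidirectionally against DMSO vehicle as baseline.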

[10] = read-out: Monokine induced gamma interferon (MIG), CXCL9 (gene 4283); test: BSK_3C_MIG: BioMAP Diversity Plus: 3C Assay for Monokine induced gamma interferon (MIG) Biomarker Activity (AID 2283021); conditions: primary human endothelial cells (HUVEC); actives raise or lower the signal;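 as to AC50: MIG protein level measured by immunoassay in the treated endothelial cultures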
Summary of the method: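 Primary human umbilical vein endothelial cells in the 3C system were exposed to chemical for 24 h, after which MIG was quantified by ELISA. Activity was fitted bidirectionally against DMSO as negative control and baseline.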

Measured: AC50

Chain of E-selectin (Homo sapiens) (P16581 whole entry, looked up): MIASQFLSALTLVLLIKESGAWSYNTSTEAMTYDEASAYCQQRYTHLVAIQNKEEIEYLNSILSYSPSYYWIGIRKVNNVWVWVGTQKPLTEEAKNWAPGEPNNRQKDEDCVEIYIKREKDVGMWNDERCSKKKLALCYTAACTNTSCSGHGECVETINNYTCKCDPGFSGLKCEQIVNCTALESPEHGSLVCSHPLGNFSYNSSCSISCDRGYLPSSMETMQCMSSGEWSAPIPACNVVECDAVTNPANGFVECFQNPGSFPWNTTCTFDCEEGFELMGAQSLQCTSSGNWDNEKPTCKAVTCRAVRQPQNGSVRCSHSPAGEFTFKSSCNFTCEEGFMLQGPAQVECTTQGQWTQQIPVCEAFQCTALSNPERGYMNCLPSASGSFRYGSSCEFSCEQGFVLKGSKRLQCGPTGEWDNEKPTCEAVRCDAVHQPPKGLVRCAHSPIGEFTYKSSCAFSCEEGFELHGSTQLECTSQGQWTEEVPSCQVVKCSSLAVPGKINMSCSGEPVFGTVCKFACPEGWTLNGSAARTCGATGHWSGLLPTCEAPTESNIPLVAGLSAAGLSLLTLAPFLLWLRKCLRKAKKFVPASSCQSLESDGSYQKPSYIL

CCCCOC(=O)C(C)Oc1ccc(Oc2ccc(C(F)(F)F)cn2)cc1 (stereo not drawn)
inactive: all assays above

c1ccc(Nc2ccccc2)cc1
active: [8] 13.5 µM
not listed: [3]
inactive: all other assays above

COCCO
not listed: [3]
inactive: all other assays above

COc1nc(C)nc(NC(=O)NS(=O)(=O)c2ccccc2OCCCl)n1
not listed: [3]
inactive: all other assays above

OB(O)O
not listed: [2] | [3]
inactive: all other assays above

CC(=O)[C@H]1CC[C@H]2[C@@H]3CCC4=CC(=O)CC[C@]4(C)[C@H]3CC[C@]12C
inactive: [1] | [5] | [10]
active: [4] 10.1 µM | [6] 8.12 µM | [7] 12.7 µM | [8] 20 µM | [9] 20 µM

Oc1ccc(C(c2ccc(O)cc2)C(Cl)(Cl)Cl)cc1
inactive: [2] | [3]
active: [4] 27.3 µM | [5] 31.5 µM | [6] 29.1 µM | [7] 14.6 µM | [8] 33.5 µM | [9] 15.5 µM | [10] 30.7 µM

CCCN(CCC)c1c([N+](=O)[O-])cc(C(F)(F)F)c(N)c1[N+](=O)[O-]
active: [4] 14.9 µM | [5] 31.3 µM | [6] 29.4 µM | [7] 29.7 µM | [8] 18.4 µM | [9] 32.9 µM | [10] 31.7 µM
inactive: [3]

O=C(Nc1ccc([N+](=O)[O-])cc1Cl)c1cc(Cl)ccc1O
inactive: [3] | [4] | [6] | [9] | [10]
active: [5] 0.148 µM | [8] 0.169 µM

COC(=O)c1ccccc1C(=O)O
active: [8] 9.98 µM
not listed: [1] | [2]
inactive: all other assays above

COC(=O)c1ccc(I)cc1S(=O)(=O)NC(=O)Nc1nc(C)nc(OC)n1
not listed: [1] | [2] | [3]
inactive: all other assays above

CCOC(=O)COc1cc(-n2ncc(C(F)(F)F)c(C)c2=O)c(F)cc1Cl
not listed: [1]
inactive: all other assays above

CSC(=O)c1cccc2nnsc12
not listed: [1]
inactive: all other assays above

COC(=O)c1ccc(CNS(C)(=O)=O)cc1S(=O)(=O)NC(=O)Nc1nc(OC)cc(OC)n1
not listed: [1]
inactive: all other assays above

CC(=O)S[C@@H]1CC2=CC(=O)CC[C@]2(C)[C@H]2CC[C@@]3(C)[C@@H](CC[C@@]34CCC(=O)O4)[C@H]12
active: [4] 20 µM | [6] 27.7 µM | [7] 20 µM | [8] 26.3 µM | [9] 18.9 µM
inactive: [1] | [3] | [5] | [10]

C#CCOC(=O)[C@@H](C)Oc1ccc(Oc2ncc(Cl)cc2F)cc1
not listed: [2] | [3]
inactive: all other assays above

S=C([S-])NCCNC(=S)[S-].[Mn+2]
active: [8] 29.7 µM
not listed: [2]
inactive: all other assays above

CCOC(=O)[C@H](C)Oc1ccc(Oc2nc3ccc(Cl)cc3o2)cc1
active: [8] 7.25 µM
not listed: [3]
inactive: all other assays above

COC(=O)c1ccccc1S(=O)(=O)NC(=O)Nc1nc(OC(F)F)cc(OC(F)F)n1
not listed: [1] | [2] | [3]
inactive: all other assays above

COc1c(Cl)ccc(Cl)c1C(=O)O
not listed: [2]
inactive: all other assays above

CCCCCCC(C)OC(=O)COc1nc(F)c(Cl)c(N)c1Cl (stereo not drawn)
inactive: [5]
active: [4] 31.4 µM | [6] 30.8 µM | [7] 32.3 µM | [8] 31.6 µM | [9] 36.5 µM | [10] 37.7 µM

C=CCOC(Cn1ccnc1)c1ccc(Cl)cc1Cl (stereo not drawn)
active: [7] 27.7 µM | [8] 13.6 µM
not listed: [1] | [3]
inactive: all other assays above

CCCOC(=O)NCCCN(C)C
not listed: [3]
inactive: all other assays above

COC(=O)c1c(Cl)nn(C)c1S(=O)(=O)NC(=O)Nc1nc(OC)cc(OC)n1
not listed: [1] | [2]
inactive: all other assays above

c1ccc2[nH]c(-c3cscn3)nc2c1
not listed: [3]
inactive: all other assays above

COC(=O)CSc1cc(N=c2sc(=O)n3n2CCCC3)c(F)cc1Cl
not listed: [2]
inactive: all other assays above

CC(C)CCCCCCc1ccc(O)cc1
inactive: [3]
active: [1] 12.3 µM [middle of 4 runs] | [4] 8.72 µM | [5] 26.7 µM | [6] 9.8 µM | [7] 7.07 µM | [8] 9.6 µM | [9] 8.35 µM | [10] 8.53 µM

N[C@@H](Cc1cc(I)c(Oc2ccc(O)c(I)c2)c(I)c1)C(=O)O
not listed: [3]
inactive: all other assays above

O=C(O)C1(C(=O)Nc2ccc(Cl)cc2Cl)CC1
active: [8] 4.68 µM
not listed: [2] | [3]
inactive: all other assays above

CCN(Cc1c(F)cccc1Cl)c1c([N+](=O)[O-])cc(C(F)(F)F)cc1[N+](=O)[O-]
active: [7] 11.3 µM | [8] 5.69 µM
not listed: [3]
inactive: all other assays above

COC(=O)c1cccc(C)c1S(=O)(=O)NC(=O)Nc1nc(OCC(F)(F)F)nc(N(C)C)n1
not listed: [2]
inactive: all other assays above

CC(C)(C)[C@@H](O)[C@@H](Cc1ccc(Cl)cc1)n1cncn1
active: [8] 7.11 µM
not listed: [1]
inactive: all other assays above
